Measured values as given in ChEMBL document CHEMBL4513216, “Probing the Open Global Health Chemical Diversity Library for Multistage-Active Starting Points for Next-Generation Antimalarials” (ACS Infect Dis, 2020).
Hit rate of the full screen: of about 68,000 compounds, about 2,700 (4%) showed an effect of 50% or more. The sample holds strong results, similar compounds and a random draw of the others, so the mix is not that of the screen.

tested on: Plasmodium berghei; test: Screen against P. berghei liver stage (PbLuc), transformed with Luciferase, at 2uM; format: functional, HepG2; details: tested at 2 uM

| SMILES | INHIBITION |
| --- | --- |
| CCn1cnnc1C1CCN(C(=O)c2cccc(C)c2C)CC1 | 1.02% |
| O=C(c1ccc(=O)[nH]c1)N1CCC(Oc2cccc(C(F)(F)F)c2)CC1 | 57.75% |
| O=C(NCCCNC(=O)C1CCC1)NCCn1cccc1 | 7.33% |
| c1ccc(Cn2cc3c(n2)C(CNCc2ccco2)OCC3)nc1 (configuration not stated) | 15.96% |
| CCc1nccn1CCCNC(=O)CN1CCN(c2ncccn2)CC1 | 52.57% |
| O=C(O)COCC(=O)NC1CC2(CCCCC2)Oc2ccccc21 (configuration not stated) | 13.22% |
| Cc1cccc(CN2CCn3cc(CNC(=O)CC4CC4)nc3C2)n1 | 17.24% |
| COCCCNc1ncc(-c2cccc(F)c2)c(-c2nccn2C)n1 | -18.57% |
| COCCNc1nc(C2CCCC2)nc2c1CCNCC2 | 34.98% |
| CCN(CC)C1COc2c(cc(Br)c(C)c2C)C1=O (configuration not stated) | 24.56% |
| CN1CCOC(C(=O)N(C)c2ccc3c(c2)CCO3)C1 (configuration not stated) | -30.56% |
| CCCn1ncc2c(C(=O)Nc3cnn(CC)c3C)cc(C3CC3)nc21 | 34.52% |
| CSCCCN1CCCC1c1noc(C(C)C)n1 (configuration not stated) | 5.05% |
| Cc1ccc2c(c1)C(=O)NCC1(CCN(C(=O)c3ccnn3C)CC1)O2 | 59.27% |
| COC(=O)CC(NC(=O)CCn1cccn1)c1ccc(C)cc1 (configuration not stated) | 60.13% |
| CCCc1ccc(C(=O)N2CCn3c(nnc3C(C)C)C2)cc1 | 15.08% |
| COc1ccc(C2CN(c3cc(C)ncn3)CCN2C(C)=O)cc1 (configuration not stated) | -28.43% |
| O=C(NC1CC1)c1ccc2ccc(N3CCN(CC4CC4)CC3)n2c1 | -36.7% |
| CC(C)OCC(=O)N1CCCN(Cc2ccc(C#N)cc2)CC1 | 2.08% |
| Cc1noc(C)c1CNc1cccc(C(=O)N2CCCC(O)C2)c1 (configuration not stated) | -82.3% |
| CC(C)c1cc2c(s1)NC(c1ccccn1)NC2=O (configuration not stated) | -23.17% |
| CCO[C@@H]1CO[C@@]2(CCCN(S(=O)(=O)c3cccnc3)C2)C1 | 27.16% |
| COc1cccc(-c2cc(NCCN(C)C)nc3[nH]ccc23)n1 | 0.51% |

| SMILES | INHIBITION |
| --- | --- |
| CC(Cn1cccn1)C(=O)N1CCC(Nc2cccnn2)CC1 (configuration not stated) | 57.23% |
| O=C(c1cccc2ncccc12)N1CCCC(n2ccnc2)C1 (configuration not stated) | 43.85% |
| COc1cccc2c1N(Cc1noc(C3CC3)n1)CCC2 | -17.64% |
| Cc1cc(C)n(CC2CCCN2C(=O)c2cccnc2N(C)C)n1 (configuration not stated) | 56.02% |
| CCOCCC(=O)Nc1cccc(Cl)c1COC | 1.06% |
| O=C(Nc1cc(C(F)(F)F)c[nH]c1=O)C1CCCNC1 (configuration not stated) | -50.41% |
| O=C1CC(c2cccs2)c2snc(C(=O)O)c2N1 (configuration not stated) | -4.4% |
| CSCC(C)(O)CNS(=O)(=O)c1ccc(Br)cc1 (configuration not stated) | 9.27% |
| O=c1n(CC2CC2)nc(C2CCNCC2)n1Cc1ccccc1 | 51.19% |
| O=C(NCCN1CCOC1=O)c1cc(-c2ccccc2)on1 | 9.85% |
| Cc1cnc(N)c(C(=O)C2CCN(C(=O)c3cnc(C)nc3C)CC2)c1 | 69.08% |
| Cc1cc(N2CCC(Cc3cnccn3)C2)ncn1 (configuration not stated) | -10.89% |
| CCc1nc(CN2CCCN(c3ncnc4sccc34)CC2)no1 | 37.75% |
| COCCNC(=O)C(C)n1nc(-c2ccco2)cc(N)c1=O (configuration not stated) | 54.2% |
| COc1ccc(F)cc1CN1CCCC(c2cc(C(N)=O)[nH]n2)C1 (configuration not stated) | 30.91% |
| Cc1ccc(-c2noc(CN3CC(n4cc(C)cn4)C3)n2)cc1 | -21.39% |
| CC(c1ccco1)N(C(=O)COc1ccc(C#N)cc1)C1CC1 (configuration not stated) | 41.03% |
| Cc1cccc(N2CC[C@H]3[C@H]2CCN3C(=O)c2cnn(C)c2)n1 | 3.56% |
| CC(C)CNC(=O)[C@H]1CCS(=O)(=O)[C@@H]2CN(Cc3cccnc3)C[C@H]12 | 35.07% |
| Fc1ccc2nc([C@H]3CCNC3)[nH]c2c1 | -11.34% |
| O=C(CCCOc1ccc(F)cc1F)N1CCCC1Cn1cccn1 (configuration not stated) | 6.12% |
| Cc1cc(C(=O)N2CCc3c(CN(C)C)nn(C)c3C2)[nH]n1 | 28.2% |
| O=C1[C@@H]2CCN(Cc3ccoc3)C[C@@H]2OCCN1Cc1cccnc1 | -32.67% |

| SMILES | INHIBITION |
| --- | --- |
| COc1cccn(CC(=O)N(C)CCCOc2c(C)cccc2C)c1=O | -30.49% |
| COc1ccc(Cl)cc1C(=O)NCC1CCN(C(=O)c2ccoc2)CC1 | 17.33% |
| COC(=O)[C@H](C)NC(=O)Cc1c(C)nc2c(c1C)c(=O)[nH]n2C | -7.03% |
| CCc1csc(C2CCCN(C(=O)c3c[nH]c(C)n3)C2)n1 (configuration not stated) | 33.91% |
| O=C(NCCCN1CCOCC1)c1ccn(COc2ccc(Br)cc2)n1 | 12.84% |
| Cn1ccc(NCc2cc3cc(F)ccc3o2)n1 | 5.1% |
| CCC(CCN)n1ccc(C(F)(F)F)n1 (configuration not stated) | -31.71% |
| CN(Cc1ccncn1)C(=O)CCc1[nH]nc2c1CCCC2 | -2.31% |
| CSC1(CNc2ccc(Br)cn2)CCOCC1 | 30.06% |
| CC(C)Cc1noc(CNc2cccc(-c3nnnn3C)c2)n1 | -45.29% |
| CCc1c(C)nc2ccccc2c1N1CCC(NC(C)=O)CC1 | 50.59% |
| CCn1cnnc1C1CCN(C(=O)c2cccc(OC)c2OC)CC1 | 66.2% |
| Cc1cccc(C(=O)NCc2ccc(CS(N)(=O)=O)cc2)n1 | -45.83% |
| CS(=O)(=O)N1CCN(C(=O)c2cc(-c3cccs3)cs2)CC1 | -23.8% |
| CCN1CCN(CC(O)c2ccc(F)cc2)CC1 (configuration not stated) | -5.15% |
| COC(=O)[C@@H]1Cc2ncn(C)c2CN1S(=O)(=O)c1ccc(Cl)cc1 | 57.85% |
| CN(C)c1nc(N)nc(CN2CCC(c3ccccc3)CC2)n1 | 29.6% |
| Cc1cc(=O)[nH]cc1C(=O)N1Cc2ccccc2N(C)CC1C (configuration not stated) | 47.59% |
| CCOCc1cnc2n1CCN(C(=O)Cc1cccs1)C2C (configuration not stated) | -24.63% |
| CN1CCN(C[C@H]2CC[C@@H](Cc3ccc4c(c3)OCO4)O2)CC1 | 25.69% |
| CN(Cc1nc2ccccc2c(=O)[nH]1)C1CC(=O)N(C2CC2)C1=O (configuration not stated) | -68.81% |
